AMPAR-TARP mod: modulates AMPAR-stargazin complexes | HEK293 GluA2+stargazin, membrane potential dye (FDSS), glutamate EC50; hits were called plate by plate, in both directions | calls only at 30 µM | AID 1259245 | O88602+P19491 | actives 3.5% (n = 40,000);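 active = any of four per-well response measures lying three or more SD from its plate-wide compound average, in either direction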
Target sequence (O88602 whole entry, looked up): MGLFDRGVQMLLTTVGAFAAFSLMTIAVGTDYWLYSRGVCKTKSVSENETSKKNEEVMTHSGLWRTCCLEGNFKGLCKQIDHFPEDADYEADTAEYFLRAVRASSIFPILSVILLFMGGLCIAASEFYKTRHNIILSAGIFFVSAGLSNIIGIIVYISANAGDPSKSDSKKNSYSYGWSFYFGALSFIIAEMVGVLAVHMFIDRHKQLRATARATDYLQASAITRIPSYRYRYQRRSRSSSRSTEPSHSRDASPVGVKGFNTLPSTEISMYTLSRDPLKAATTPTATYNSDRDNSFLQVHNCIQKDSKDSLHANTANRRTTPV
Target sequence (P19491 whole entry, looked up): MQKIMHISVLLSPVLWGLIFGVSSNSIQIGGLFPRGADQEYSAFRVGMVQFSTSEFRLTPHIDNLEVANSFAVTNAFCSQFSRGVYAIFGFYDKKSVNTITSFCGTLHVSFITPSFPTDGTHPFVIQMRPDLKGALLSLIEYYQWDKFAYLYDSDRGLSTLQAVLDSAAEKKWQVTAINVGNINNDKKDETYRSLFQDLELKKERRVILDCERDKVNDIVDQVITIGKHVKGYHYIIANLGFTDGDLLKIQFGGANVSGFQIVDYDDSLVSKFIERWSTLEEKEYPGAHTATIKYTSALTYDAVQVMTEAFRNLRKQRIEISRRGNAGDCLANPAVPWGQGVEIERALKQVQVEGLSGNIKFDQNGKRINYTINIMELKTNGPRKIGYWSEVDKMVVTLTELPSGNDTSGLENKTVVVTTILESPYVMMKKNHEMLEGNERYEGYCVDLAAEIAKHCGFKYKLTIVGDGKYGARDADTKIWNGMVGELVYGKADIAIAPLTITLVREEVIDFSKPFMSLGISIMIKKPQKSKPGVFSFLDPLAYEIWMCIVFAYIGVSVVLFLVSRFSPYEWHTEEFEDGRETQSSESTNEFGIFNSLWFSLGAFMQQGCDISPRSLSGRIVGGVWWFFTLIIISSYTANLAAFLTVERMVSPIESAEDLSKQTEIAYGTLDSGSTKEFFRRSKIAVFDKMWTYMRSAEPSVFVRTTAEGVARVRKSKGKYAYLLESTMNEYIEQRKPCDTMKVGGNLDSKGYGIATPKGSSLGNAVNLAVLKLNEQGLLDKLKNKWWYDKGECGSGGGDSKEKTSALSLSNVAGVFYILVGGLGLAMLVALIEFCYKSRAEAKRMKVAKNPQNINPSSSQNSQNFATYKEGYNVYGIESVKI
GIRK2 activator: Activates human GIRK2-containing potassium channels. HEK293 GIRK2/NPY4 cells, thallium flux fluorescence. AID 1259324. 34,000 tested, under 10 active. activation (% efficacy), % for hits at 37.5 µM. P48051;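 active = primary screen hit, no activity in plain HEK293 cells, and in GIRK2-only cells above 5% efficacy rising with concentration; inactive = the rest, including fluorescent compounds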;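 note: efficacy is normalized control-subtracted fluorescence 15 s after thallium addition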
The depositor's hits bear a star; i = inactive; nt = no result given; + = active, no number. The sample as a whole holds a higher share of hits than the screen did.

SMILES	AMPAR-TARP mod	GIRK2 activator
Cc1ccc(Cl)cc1S(=O)(=O)NCC(c1cccn1C)N(C)C (centres undefined)	i	i
O=C(CSc1ccc(NC(=O)c2ccco2)nn1)OCc1ccccc1	i	i
Cc1cc(N2CCN(C)CC2)nc(SCC2COc3ccccc3O2)n1 (centres undefined)	+	nt
Cc1ccccc1-c1ccc(N2CCN(C(=O)Cn3c(=O)oc4ccccc43)CC2)nn1	i	i
COc1ccc2ncc3c(-c4ccccc4)c(C(=O)NCCCN4CCCC4=O)sc3c2c1	i	i
O=C(CSc1nccn(-c2ccc(F)cc2)c1=O)Nc1ccc(F)cc1	i	nt
CCOc1ccc(OCCNC(=O)c2cc3cccc(OCC)c3oc2=O)cc1	i	i
Cc1cc(NC(=O)/C=C/c2ccccc2)on1	nt	i
CC(C)NC(=O)c1ccc2c(=O)n(Cc3ccccc3)c3nnc(SCC(N)=O)n3c2c1	+	i
COc1ccc2nc(N(CCN3CCOCC3)C(=O)/C=C/c3cccc([N+](=O)[O-])c3)sc2c1	+	i
Cc1ccc(-c2nn(C)c(=O)c3ccccc23)cc1CNS(C)(=O)=O	i	nt
CSc1ccccc1CN1CCC(CNC(=O)c2ccccn2)CC1	+	i
Cc1ccc2nc(NC(=O)CCn3cnc4c(cnn4C(C)(C)C)c3=O)sc2c1	nt	i
O=C(Nc1ccc2c(c1)OCO2)C1CCN(c2ccc(-c3ccc(Cl)cc3)nn2)CC1	+	i
CCOC(=O)COc1ccc2c(=O)c(-c3ccccc3)c(C)oc2c1	i	nt
O=C(NC1CCCCC1)N(CCc1ccccc1)Cc1ccccn1	i	i
Cc1ccc(-c2ncc3c(=O)n(CC(=O)Nc4ccc(C)c(F)c4)cnc3n2)cc1	i	i
O=C(Nc1cccc(-c2cnc3n2CCC3)c1)c1cc(-c2ccco2)on1	+	i
NC(=O)CSc1nc(-c2ccccc2)c(N)s1	i	i
COc1cccc(COC(=O)c2nnn(-c3ccc(C)cc3)c2C)c1	+	nt
CCOc1ccccc1NC(=O)CSc1nnnn1-c1ccccc1C(F)(F)F	i	i
COc1ccc(NC(=O)NCC(C)(O)c2ccccc2)c(OC)c1 (centres undefined)	nt	i
CC(C)(C)NC(=O)N1CCN(c2cc(N3CCOCC3)ncn2)CC1	+	i
Cc1nn(C2CCS(=O)(=O)C2)c2nc(-c3cccs3)cc(C(=O)NC3CCCCC3C)c12 (centres undefined)	i	i
Cc1ccc(OCC(O)Cn2c(C3CC(=O)N(c4ccccc4C)C3)nc3ccccc32)c(C)c1 (centres undefined)	i	i
SMILES	AMPAR-TARP mod	GIRK2 activator
Cc1cc(C)c2c(n1)nn1c(NCCN(C)C)cc(C)nc21	+	i
COCCn1c(=NC(=O)c2ccno2)sc2cc(F)cc(F)c21	+	i
CNC(=O)Cn1c(=O)c2c(N3CCN(C(=O)C4CC4)CC3)ccnc2n(C)c1=O	i	nt
COc1ccc(OCCCC(=O)Nc2cccc(Br)c2)cc1	i	i
Cc1ccc(S(=O)(=O)/C(C#N)=C/N2CCN(Cc3ccccc3)CC2)cc1C	+	i
CCc1cccc(C)c1NC(=O)Cn1cc(-c2ccc(C)cc2)c(N2CCOCC2)n1	nt	i
CCCCOc1ccc(C(=O)NCC2CCN(C(=O)NC(C)(C)C)CC2)cc1	i	i
Cn1c(=O)c2c(nc(N3CCCCCC3)n2CC(N)=O)n(C)c1=O	i	i
COc1ccc(CCNC(=O)Cc2cc(-c3ccc4c(c3)OCO4)on2)cc1	i	i
CN1C(=O)Cc2cc(NC(=O)Nc3ccc(Cl)c(Cl)c3)ccc21	i	i
CCOc1ccc(S(=O)(=O)N2CCCC(C)C2)c2ccccc12 (centres undefined)	i	nt
N=c1c(C(=O)NC2CCCC2)cc2c(=O)n3ccccc3nc2n1C1CCCC1	+	i
O=C(Cc1cccs1)N1CCN(c2ccccn2)CC1	i	nt
Cn1c(=O)c2c(ncn2Cc2ccccc2)n(C)c1=O	i	nt
Cc1ccc(NC(=O)C(=O)NCC(c2cccc3ccccc23)N2CCOCC2)c([N+](=O)[O-])c1 (centres undefined)	i	nt
CCSc1ccccc1C(=O)NCCn1cnc(-c2ccccc2)cc1=O	+	i
COc1ccc2sc(=NC(=O)c3cc(C)no3)n(CCSC)c2c1	+	i
COc1ccccc1NC(=O)c1ccc(=O)n(Cc2cccc([N+](=O)[O-])c2)c1	i	i
CCOc1ccc(-n2nnnc2CN2CCN(C(=O)c3c(C)noc3C)CC2)cc1	i	i
CS(=O)(=O)c1ccc(CC(=O)Nc2nc(-c3ccccc3)c(C(=O)c3ccccc3)s2)cc1	i	nt
COc1ccc(-c2ccc(SCC(=O)Nc3ccccc3Cl)nn2)cc1OC	+	nt
COc1ccc(C(CNC(=O)C2CCCCC2)N2CCOCC2)cc1 (centres undefined)	+	nt
O=C(Nc1c2c(nn1-c1ccccc1)CS(=O)(=O)C2)C(=O)N1CCCCC1	i	i
COc1ccc(NC(=O)CC2SC(=O)N(CC(=O)c3ccccc3)C2=O)cc1 (centres undefined)	i	i
Cn1c(=O)c2cc(C(=O)NCCCN3CCCC3=O)sc2n(C)c1=O	+	i
SMILES	AMPAR-TARP mod	GIRK2 activator
Cc1c(Cl)cccc1S(=O)(=O)NCC(O)c1ccsc1 (centres undefined)	i	i
O=C(CC1CCCC1)Nc1cc(-c2ccco2)nn1-c1nc2c(c(=O)[nH]1)CCC2	i	i
O=C(Nc1ccc(S(=O)(=O)Nc2nccs2)cc1)c1nc(-c2cnccn2)no1	+	i
O=C(Cn1cc(-c2ccc(Cl)cc2)c(N2CCOCC2)n1)NCc1ccco1	nt	i
CCOC(=O)C1CCN(C(=O)C2(c3cccs3)CCOCC2)CC1	i	i
O=C(NCC(O)(c1cccs1)C1CC1)c1ccco1 (centres undefined)	i	i
CC1CCc2c(sc(NC(=O)CCCS(=O)(=O)c3ccccc3)c2C#N)C1 (centres undefined)	i	i
COc1ccc(-c2nnc3ccc(OCCNC(=O)c4ccccc4)nn23)cc1OC	i	i
CCc1cc(CC)n(-c2nc3c(c(=O)n(Cc4ccccc4)c(=O)n3C)n2CCOC)n1	+	nt
CC(C)C(=O)Nc1ccc(SCC(=O)NCc2ccc3c(c2)OCO3)nn1	i	i
CC(=O)c1cccc(NC(=O)CCc2csc(NS(=O)(=O)c3ccccc3)n2)c1	+	i
COc1ccc(-c2ccc(=O)n(CCNS(=O)(=O)c3cc(C)ccc3OC)n2)cc1	i	nt
CCn1c(SCC(=O)Nc2ccc(F)cc2F)nnc1-c1cn(C)nc1OC	i	i
CS(=O)(=O)c1ccc(CC(=O)Nc2ccccc2Oc2ccccc2)cc1	+	nt
COc1ccc(-c2cc(CC(=O)Nc3ccccc3F)no2)cc1	i	i
O=C(CC1Nc2cccc3cccc(c23)NC1=O)Nc1cccc(C(F)(F)F)c1 (centres undefined)	+	nt
N#Cc1nc(-c2ccc(S(=O)(=O)N3CCCCCC3)cc2)oc1NCCCn1ccnc1	+	i
Cn1nc(CNC(=O)c2ccccc2C(=O)c2ccccc2)c2ccccc2c1=O	i	i
Cn1c(=O)c2c(nc(N3CCCC3)n2CC(O)COc2ccccc2)n(C)c1=O (centres undefined)	i	nt
COc1ccc(NC(=O)c2ccc(=O)n(CC(=O)Nc3cccc(OC)c3)n2)cc1	i	i
CC(C)CCn1c(C2CC(=O)N(Cc3ccc(F)cc3)C2)nc2ccccc21 (centres undefined)	i	nt
